Here are results for 19 compounds from PubChem BioAssay (NCATS).

Test [1] in a line: Quantitative highthroughput screen to assess conditional lethalithy of NOMO1 cells grown in RPMI1640 with untreated serum (RPMI+s) (AID 1963876). Also: nearly all actives have a fitted effect of over 35% in size.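 As to viability: 100% = DMSO wells and 0% = empty wells without cells.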 The method, boiled down:
(§1)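 Each medium arm—HPLM with 10% dialyzed FBS, or RPMI1640 with 5 mM glucose and 10% untreated or dialyzed FBS—was screened against an 11-point, 3-fold compound titration for 48 h at 37 °C, with CellTiter-Glo luminescence as endpoint.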

Test [2] in a line: Quantitative highthroughput screen to assess conditional lethalithy of NOMO1 cells grown in RPMI1640 with dialyzed fetal bovine serum (RPMI+ds) (AID 1963877). Also: nearly all actives have a fitted effect of over 30% in size.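 As to viability: series mostly up to about 46 µM; 100% = DMSO control wells and 0% = empty wells.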 In a few lines: as §1
Test [3] can be described thus: Quantitative highthroughput screen to assess conditional lethalithy of NOMO1 cells grown in Human Plasma-Like Medium with dialyzed fetal bovine serum (HPLM+ds) (AID 1963878). Also: nearly all actives have a fitted effect of over 35% in size.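 As to viability: 100% = DMSO wells and 0% = empty wells on each plate.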 The method, boiled down: as §1
Test [4] is described as follows: Quantitative highthroughput screen to assess conditional lethalithy of P12 Ichikawa cells grown in Human Plasma-Like Medium with dialyzed fetal bovine serum (HPLM+ds) (AID 1963879). Also: nearly all actives have a fitted effect of over 35% in size. As to viability: series mostly up to about 46 µM. Conditions: Potency: viability. In a few lines: as §1
Test [5] can be described thus: Quantitative highthroughput screen to assess conditional lethalithy of P12 Ichikawa cells grown in RPMI1640 with dialyzed fetal bovine serum (RPMI+ds) (AID 1963880). Also: nearly all actives have a fitted effect of over 35% in size.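 As to viability: 100% = DMSO wells and 0% = empty wells on each plate.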 The settings on record: Potency: P12-Ichikawa viability. In a few lines:
as §1

Test [6] in a line: Quantitative highthroughput screen to assess conditional lethalithy of P12 Ichikawa cells grown in RPMI1640 with untreated serum (RPMI+s) (AID 1963881). Also: nearly all actives have a fitted effect of over 35% in size.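 As to viability: series mostly up to about 46 µM; 100% = DMSO wells and 0% = empty wells without cells.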 The settings on record: Potency: viability. In a few lines:
as §1

The nature of test [7]: Quantitative highthroughput screen to assess conditional lethalithy of SEM cells grown in RPMI1640 with dialyzed fetal bovine serum (RPMI+ds) (AID 1963884). Also: nearly all actives have a fitted effect of over 35% in size.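 As to viability: series mostly up to about 46 µM; 100% = DMSO control wells and 0% = empty wells without cells.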 In a few lines: as §1
Test [8] is described as follows: Cellular viability qHTS for adrenocortical cancer (ACC) cell line SW-13 (AID 1963989). Also: nearly all actives have a fitted effect of over 65% in size.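 As to activity (max response): cells grown in serum-free medium with ITS supplement; % is scaled to controls: 0 for no effect and ±100 for the full control effect.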 Conditions: SW-13 ACC cells viability, CellTiter-Glo, 48 h; activity (max response): hits give low values. In a few lines: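 48 h treatment, SW-13 in ITS/DMEM serum-free; doses up to 46 uM; readout CellTiter-Glo luminescence; curve fit four-parameter logistic.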
A general note: Quantitative high-throughput screening tests each substance at several concentrations.

Test [9] in a line: Cellular viability qHTS for adrenocortical cancer (ACC) cell line NCI-H295R (AID 1963990). Also: nearly all actives have a fitted effect of over 60% in size. The method, boiled down:
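Compound titrations (up to 46 uM final) are applied to NCI-H295R cultures for 48 h at 37C. Viable cell number is estimated by CellTiter-Glo signal, normalised to DMSO and doxorubicin controls.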

A short description of test [10]: Quantitative highthroughput screen to assess conditional lethalithy of SEM cells grown in RPMI1640 with unreated serum (RPMI+s) (AID 1963883). Also: nearly all actives have a fitted effect of over 35% in size.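 As to viability: 100% = DMSO wells and 0% = empty wells without cells.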 In a few lines:
as §1

Test [11] in a line: Quantitative highthroughput screen to assess conditional lethalithy of SEM cells grown in Human Plasma-Like Medium with dialyzed fetal bovine serum (HPLM+ds) (AID 1963882). Also: nearly all actives have a fitted effect of over 35% in size. As to viability: series mostly up to about 46 µM. In a few lines:
as §1

Structures are written as SMILES. Records with an inconclusive call do not appear. A number with no mark means an inactive call. The source made the active and inactive calls. Calls follow the shape of the dose curve; as a rule, active = well fitted curve in the direction sought with a large enough effect; inconclusive = small, poorly fitted or top-dose-only effect, or another doubt; inactive = no such curve, though single readings can be large; an effect the other way counts as inactive or inconclusive.
Potency is read from the fitted curve at half-maximal effect.

Turning to `O=c1n(CCCN2CCN(c3cccc(Cl)c3)CC2)nc2ccccn12`, the Potency entry in test [1], in test [2], in [3], in test [4], in test [5] and in test [6] was “inactive” throughout. In addition, the Potency entry in test [7] and in test [9] was “inactive” throughout. Moreover, the activity (max response) in test [8] is -1.77%.

For the compound `CCN(CC)CCn1c(=O)c(Cc2ccc(OC)cc2)nc2ccccc21`, the Potency entry in test [1], in test [2], in test [3], in [4], in [5] and in [6] was “inactive” in each case. In addition, the Potency result in [10], in [7] and in test [9] was “inactive” throughout. Also, the activity (max response) in test [8] was -3.48%.

As for `Cn1cc(-c2ccc3nnc(C(F)(F)c4ccc5ncccc5c4)n3n2)cn1`, the Potency result in test [1], in test [2], in test [3], in test [4], in test [5] and in test [6] was “inactive” throughout. Moreover, the Potency entry in test [10], in test [7] and in test [9] was “inactive” each time. Besides, in [8], the activity (max response) is 3.57%.

Take `C#CCN(C)CC1=Cc2ccccc2Oc2ccccc21`: the Potency entry in test [1], in test [2], in test [3], in [4], in test [5] and in test [6] was “inactive” throughout. Further, the Potency result in test [9] is “inactive”. Further, in [8], the activity (max response) was 0.599%.

Regarding `CCOC(=O)C1=C[C@@H](OC(CC)CC)[C@H](NC(C)=O)[C@@H](N)C1`, the Potency entry in [1], in [2], in [3], in test [4], in test [5] and in [6] was “inactive” in each case. Also, the Potency result in test [10], in test [7] and in [9] was “inactive” in each case. Also, the activity (max response) in test [8] is 7.32%.

Take `Cc1ccc(/C=N/NC(=O)c2ccccc2Oc2ccccc2)o1`: the Potency entry in test [1], in test [2], in [3], in test [4], in test [5] and in test [11] was “inactive” in each case. For the same compound, the Potency result in test [10] and in test [9] was “inactive” each time. Besides, in [8], the activity (max response) was -16.3%.

As for `N[C@@H](Cc1c[nH]c2ccc(O)cc12)C(=O)O`, the Potency result in test [1], in test [2], in [3], in test [4], in test [5] and in [6] was “inactive” each time. For the same compound, the Potency result in [11] and in [9] was “inactive” each time. In addition, in test [8], the activity (max response) is 10.6%.

With `CC(=O)SC[C@@H](C)C(=O)N1CCC[C@H]1C(=O)N[C@@H](Cc1ccccc1)C(=O)O`, the Potency entry in [1], in test [2], in [3], in test [4], in test [5] and in [6] was “inactive” each time. Moreover, the Potency result in test [10], in test [7] and in test [9] was “inactive” in each case. The activity (max response) in test [8] was 16.6%.

Regarding `NS(=O)(=O)c1ccc(NC2=CC(=O)c3ccccc3C2=O)cc1`, the Potency entry in test [1], in [2], in [3], in [4], in [5] and in [6] was “inactive” each time. The activity (max response) in test [8] is -24.7%. Further, the Potency in [9] was 3980 nM (active).

Turning to `O=[N+]([O-])c1ccc(Nc2ccccc2-c2ccccc2)c2nonc12`, the Potency result in test [1], in test [2], in [3], in [4], in test [5] and in test [6] was “inactive” throughout. Moreover, the Potency in test [8] was 8910 nM (active); in test [9], 11200 nM (active).

`C[C@]12CC[C@H](O)CC1=CC[C@@H]1[C@H]2CC[C@]2(C)C(c3cccnc3)=CC[C@H]12`: the Potency entry in test [1], in [2], in test [3], in test [4], in test [5] and in [11] was “inactive” each time. Moreover, the Potency entry in test [10] and in test [7] was “inactive” in each case.

Turning to `O=C(O)C=Cc1ccc(Cn2ccnc2)cc1`, the Potency entry in test [1], in [2], in test [3], in [4], in test [5] and in [6] was “inactive” in each case. Besides, the Potency result in test [10] and in test [7] was “inactive” throughout.

Take `CC(C=CC(=O)NO)=C[C@@H](C)C(=O)c1ccc(N(C)C)cc1`: the Potency in test [1] is 2090 nM (active); in test [2], 1870 nM (active); in test [3], 1660 nM (active); in test [4], 1480 nM (active); in test [5], 1180 nM (active); in test [11], 590 nM (active). The Potency in test [10] was 662 nM (active).

On to `C=C1C(=CC=C2CCC[C@]3(C)[C@@H]([C@H](C)C=C[C@H](C)C(C)C)CC[C@@H]23)C[C@@H](O)C[C@@H]1O`, for which the Potency in [1] was 16600 nM (active); in test [2], 20900 nM (active); in [3], 8330 nM (active); in test [4] it was 8330 nM (active); in test [5] it was 14800 nM (active); in test [6] it was 9350 nM (active). Further, the activity (max response) in test [8] was -0.683%. In addition, the Potency entry in test [9] was “inactive”.

For the compound `CC1(O)CC(c2nc(-c3ccc4ccc(-c5ccccc5)nc4c3)c3c(N)nccn23)C1` (configuration not stated), the Potency in test [1] was 3720 nM (active); in [2] it was 3720 nM (active); in [3] it was 2350 nM (active); in test [4] it was 7430 nM (active); in test [5], 5900 nM (active); in test [11], 2350 nM (active). Also, the values for the Potency in test [10] and in test [7] were 1180 nM (active) and 2350 nM (active), respectively. Moreover, the activity (max response) in test [8] is -21%.

As for `O=C(O)[C@H](Cc1c[nH]c2ccccc12)N1C(=O)c2ccccc2C1=O`, the Potency entry in test [1], in [2], in test [3], in test [4], in test [5] and in test [6] was “inactive” throughout. In addition, the Potency entry in test [11] and in test [9] was “inactive” in each case. In addition, the activity (max response) in test [8] is -15.6%.

`OCCn1cc(-c2ccc3c(c2)CCC3=NO)c(-c2ccncc2)n1`: the Potency entry in test [1], in test [2], in test [3], in test [4], in test [5] and in [6] was “inactive” in each case. Further, the Potency entry in [7] was “inactive”.

On to `COc1cc(C=CC(=O)O)ccc1O`, for which the Potency entry in [1], in [2], in test [3], in [4], in [5] and in [11] was “inactive” throughout. The Potency entry in [10] was “inactive”.

For `CN(C)CC=CC(=O)Nc1cc2c(Nc3ccc(F)c(Cl)c3)ncnc2cc1O[C@H]1CCOC1`, the Potency in [1] is 1870 nM (active); in test [2], 1870 nM (active); in test [3] it was 1660 nM (active); in [4], 1660 nM (active); in test [5], 2350 nM (active); in [6] it was 1870 nM (active). Besides, the Potency in test [10] was 743 nM (active); in test [7] it was 1180 nM (active).
